The list is not random: actives were taken first. Their share in the collection is about 6.8%.
T cruzi growth – T. cruzi proliferation inhibition. T. cruzi beta-gal in NIH3T3, GalScreen luminescence, 90 h. hit rate 5.9% among 77,000. inhibition, % at 8.34 µM;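 active = mean inhibition above about 93%, with at least 55% of replicates each passing it, limit read from the data, passing the limit was not always enough; inconclusive = only one of those two conditions holds; inactive = neither condition holds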
Pf Dd2 growth – inhibitors of Plasmodium falciparum Dd2 growth; P. falciparum Dd2 growth, SYBR Green, 72 h; active compounds read low; activity change, % at 10 µM; hit rate 2.3% among 94,000; in the data active = activity change below about -80%; inconclusive = no clear call, values can overlap the other calls
C diff growth – C. difficile growth inhibition; hit rate 0.25% among 86,000; growth activity, negative = inhibition, % at 16 µg/mL (by protocol); AID 1259249; Clostridium difficile clinical isolate growth, OD600, 24 h; active compounds read low;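 active = mean growth activity at or below -80% and every replicate also at or below -80%; inconclusive = mean at or below -80% but some replicate above -80%; inactive = mean growth activity above -80%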
Hits are given with their value; . = inactive; ? = inconclusive; / = not tested or not shown.

SMILES	T cruzi growth	Pf Dd2 growth	C diff growth
CNC(=O)C[C@H]1CC[C@@H]2[C@H](COc3ccc(NC(=O)Nc4ccccc4F)cc3C(=O)N2C)O1	.	.	.
C[C@H]1CN([C@@H](C)CO)C(=O)c2cccc(NC(=O)CCCCCC(=O)Nc3ccccc3N)c2O[C@@H]1CN(C)C(=O)Nc1ccc(C(F)(F)F)cc1	/	-82.0	.
COc1ccc(NC(=O)Nc2ccc3c(c2)C(=O)N([C@H](C)CO)C[C@H](C)[C@@H](CN(C)S(=O)(=O)c2ccc(F)cc2)OCCCC[C@@H](C)O3)cc1	.	.	.
C[C@@H]1CN([C@@H](C)CO)C(=O)Cc2cc(NC(=O)CCCN(C)C)ccc2O[C@H]1CN(C)Cc1ccc(C(=O)Nc2ccccc2N)cc1	/	.	.
COc1ccc(S(=O)(=O)Nc2ccc3c(c2)C(=O)N([C@@H](C)CO)C[C@@H](C)[C@@H](CN(C)S(=O)(=O)c2ccc(C)cc2)OCCCC[C@H](C)O3)cc1	/	.	/
COc1ccc(C#Cc2ccc([C@@H]3[C@H](CO)N4CCCCN(C(=O)Nc5ccccc5)C[C@@H]34)cc2)cc1	.	.	.
O=C(c1ccncc1)N1C[C@H]2[C@@H](c3ccccc31)[C@H](CO)N2C(=O)c1ccccc1F	.	.	.
C[C@H]1CN([C@@H](C)CO)S(=O)(=O)c2ccc(C3=CCCCC3)cc2O[C@@H]1CN(C)C(=O)C1CCC1	.	.	.
C[C@@H]1CN([C@H](C)CO)C(=O)c2cccc(NC(=O)NC3CCCCC3)c2O[C@@H]1CN(C)Cc1ccc(C(=O)Nc2ccccc2N)cc1	.	-83.8	/
O=C(c1ccccc1F)N1CC(=O)N2[C@H](C1)[C@@H](c1ccc(-c3cccnc3)cc1)[C@@H]2CO	/	-86.7	.
C[C@@H]1CN([C@@H](C)CO)S(=O)(=O)c2ccc(-c3cccc(F)c3)cc2O[C@@H]1CN(C)S(=O)(=O)c1ccc(F)cc1	.	.	.
O=C(c1ccc2c(c1)OCO2)N1CC[C@@H]2[C@H](CO)Nc3ccc(C#Cc4ccccc4)cc3[C@@H]21	.	.	.
CCC(=O)Nc1ccc2c(c1)OC[C@@H](C)N(C(=O)c1cnccn1)C[C@@H](C)[C@@H](OC)CN(C)C2=O	.	.	.
C[C@H](NC(=O)N(C)C[C@H]1OCc2ccccc2-c2ccccc2C(=O)N([C@@H](C)CO)C[C@H]1C)c1ccccc1	.	.	.
O=C(Nc1cccc(F)c1)N1CC(=O)N2[C@@H](CO)[C@H](c3ccc(-c4ccccc4)cc3)[C@@H]2C1	/	.	.
O=C(C[C@H]1CC[C@H]2NC[C@H](O)COC[C@@H]2O1)NCCc1ccccc1	.	.	.
CCCc1cn(CC[C@H]2CC[C@H](NS(=O)(=O)c3ccc(-c4ccccc4)cc3)[C@@H](CO)O2)nn1	.	-89	.
C[C@@H]1CCCCO[C@H](CN(C)C(=O)Nc2ccc3c(c2)OCO3)[C@H](C)CN([C@H](C)CO)C(=O)c2cc(NC(=O)NC3CCCCC3)ccc2O1	.	-82	.
C[C@H](CO)N1C[C@H](C)[C@H](CN(C)C(=O)Nc2cccc3ccccc23)Oc2c(NC(=O)Nc3ccc(C(F)(F)F)cc3)cccc2C1=O	.	.	.
CCCC(=O)Nc1ccc2c(c1)OC[C@@H](C)N(Cc1cc(F)ccc1F)C[C@@H](C)[C@H](OC)CN(C)C2=O	.	-86	.
C[C@@H](C(=O)N(C)C[C@@H]1OCc2ccccc2-c2c(n(C)c3ccccc23)C(=O)N([C@@H](C)CO)C[C@@H]1C)c1ccccc1	/	-86	.
COc1ccc(CN(C)C[C@H]2Oc3c(NC(=O)Nc4ccc(OC)cc4)cccc3C(=O)N([C@H](C)CO)C[C@@H]2C)cc1	.	.	.
C[C@@H]1CN([C@H](C)CO)S(=O)(=O)c2ccc(C3=CCCC3)cc2O[C@@H]1CN(C)CC1CC1	.	.	.
C[C@@H]1CN([C@@H](C)CO)C(=O)c2c(c3ccccc3n2C)-c2ccccc2CO[C@@H]1CN(C)C(=O)c1cc(Cl)cc(Cl)c1	/	-87	.
Cc1noc(C)c1NC(=O)Nc1cccc2c1O[C@@H](CN(C)C(=O)NC1CCCCC1)[C@H](C)CN([C@H](C)CO)C2=O	.	.	.
SMILES	T cruzi growth	Pf Dd2 growth	C diff growth
CCC(=O)N1CC2(CCN(C(=O)Nc3ccccc3F)CC2)c2c([nH]c3cc(OC)ccc23)[C@@H]1CO	/	-85	.
CCCc1cn(CC[C@H]2CC[C@@H](NS(=O)(=O)c3ccc(-c4ccccc4)cc3)[C@H](CO)O2)nn1	.	-94	.
Cc1noc(C)c1NC(=O)Nc1ccc2c(c1)C(=O)N([C@H](C)CO)C[C@@H](C)[C@@H](CN(C)S(C)(=O)=O)O2	.	-91.6	/
COc1ccc(NC(=O)Nc2ccc3c(c2)CC(=O)N([C@H](C)CO)C[C@@H](C)[C@@H](CN(C)Cc2ccc(C(=O)Nc4ccccc4N)cc2)O3)cc1	/	.	.
C[C@@H]1CCCCO[C@H](CN(C)C(=O)Nc2ccccc2)[C@@H](C)CN([C@H](C)CO)C(=O)c2cc(NC(=O)Nc3ccc(C(F)(F)F)cc3)ccc2O1	/	.	.
C[C@@H]1CN([C@H](C)CO)C(=O)c2cc(C#Cc3ccc(F)cc3)cnc2O[C@@H]1CN(C)S(C)(=O)=O	.	.	.
C[C@H]1CCCCO[C@@H](CN(C)C)[C@@H](C)CN([C@@H](C)CO)C(=O)c2cc(NS(=O)(=O)c3cn(C)cn3)ccc2O1	.	.	.
C[C@@H]1CCCCO[C@@H](CN(C)Cc2ccncc2)[C@H](C)CN([C@H](C)CO)C(=O)c2cc(NC(=O)CCCN(C)C)ccc2O1	.	.	.
O=C(Nc1ccc(F)cc1)N[C@H]1CC[C@H](CCNC(=O)c2ccccc2F)O[C@H]1CO	/	.	.
COc1ccc(-c2ccccc2[C@H]2[C@@H](C#N)N(C(=O)NC3CCCCC3)[C@H]2CO)cc1	/	-90	.
C[C@@H]1CN([C@H](C)CO)C(=O)c2cc(NC(=O)C3CCCCC3)ccc2O[C@@H](C)CCCCO[C@@H]1CN(C)C(=O)C1CCCCC1	.	.	.
Cc1ccccc1S(=O)(=O)N1CC(=O)N2[C@H](CO)[C@H](c3ccc(C#Cc4ccccc4)cc3)[C@H]2C1	/	.	.
C[C@@H]1CCCCO[C@@H](CN(C)Cc2ccc(Cl)c(Cl)c2)[C@H](C)CN([C@H](C)CO)C(=O)c2cc(NC(=O)Nc3ccc4c(c3)OCO4)ccc2O1	.	-87.5	.
Cc1ccc(S(=O)(=O)N(C)C[C@@H]2OCCCC[C@H](C)Oc3ccc(NS(=O)(=O)c4ccccc4)cc3C(=O)N([C@@H](C)CO)C[C@@H]2C)cc1	110	.	.
COCCCNC(=O)[C@@]1(C)c2ccccc2C(=O)N(Cc2cc(F)cc(C(F)(F)F)c2)[C@H]1c1ccc(CO)cc1	/	/	.
C[C@@H]1CN([C@H](C)CO)S(=O)(=O)c2ccc(-c3ccncc3)cc2O[C@@H]1CN(C)C(=O)C1CCC1	.	.	/
C[C@H]1CCCCO[C@@H](CN(C)Cc2ccc(C(=O)O)cc2)[C@@H](C)CN([C@@H](C)CO)C(=O)c2cc(NC(=O)c3ccccc3)ccc2O1	.	.	.
COc1ccc(S(=O)(=O)N(C)C[C@H]2Oc3ccc(NS(C)(=O)=O)cc3CC(=O)N([C@@H](C)CO)C[C@H]2C)cc1	.	.	.
COc1ccc(-c2ccc3c(c2)O[C@@H](CN(C)CC2CCOCC2)[C@H](C)CN([C@H](C)CO)S3(=O)=O)cc1	.	.	.
Cc1noc(C)c1NC(=O)Nc1ccc2c(c1)C(=O)N([C@@H](C)CO)C[C@H](C)[C@@H](CN(C)S(C)(=O)=O)O2	.	.	/
O=C(C[C@H]1C[C@@H]2c3cc(NS(=O)(=O)c4ccc(F)cc4)ccc3O[C@@H]2[C@@H](CO)O1)NCc1ccc(-c2ccccc2)cc1	.	.	.

Compound activity deposited in PubChem BioAssay by Broad Institute.
